Shn3 inh set2 – Schnurri-3 reporter inhibition in Clone20 osteoblasts; Clone20 osteoblast Shn3 3'UTR firefly luciferase, 24 h; inhibition, % at 12.5 µM; 0.52% of 360,000 active;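 active = mean inhibition of at least 75% with every replicate also reaching 75%; inconclusive = mean inhibition at least 75% but some replicate below; inactive = mean inhibition below 75%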;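 note: 0% = median of neutral control wells and 100% = pilot-screen positive control compound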
EBV LMP1 NFkB – inhibitors of Epstein-Barr LMP1-induced NF-kappaB reporter; 0.69% of 350,000 active; inhibition, % at 12.5 µM; AID 504558; LMP1-induced NF-kappaB luciferase reporter cells, luminescence; in the data active = inhibition above about 41%; inconclusive = no clear call, values can overlap the other calls;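 note: 0% = neutral control wells and 100% = reference inhibitor control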
Glyco luc inh – blocks N-linked glycosylation in D54 reporter cells | reporter increase, % at 12.5 µM | AID 588692 | 0.23% of 360,000 active | D54 ERlucT glycosylation luciferase reporter, 24 h; percent of 100 nM tunicamycin response;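 active = mean luciferase reporter signal, scaled so untreated is 0 and the glycosylation-blocking control 100, at or above a set limit in every replicate; inconclusive = mean reaches the limit but not every replicate does; inactive = mean below the limit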;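 note: luciferase carries N-glycosylation sites so blocking glycosylation raises the light; 0% = median of neutral control wells and 100% = median of 100 nM tunicamycin wells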
PAX8 reporter – PAX8 transcriptional activity inhibition; RMG-I TPO-luciferase reporter, SteadyGlo, 24 h; inhibition, % at 12.6 µM; 1.2% of 360,000 active; AID 652154;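 active = mean replicate inhibition at least 60% with every replicate also reaching 60%; inconclusive = only one of the two criteria is met; inactive = mean below 60% and not all replicates reaching 60%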;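 note: luciferase light reporting Pax8 driven TPO promoter activity; plate controls were median of neutral control wells for no effect and mitoxantrone controls for full effect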
NSD2 HMT inh – inhibitors of human histone methyltransferase NSD2. 0.54% of 310,000 active. NSD2 peptide methylation, AlphaScreen, 120 min. AID 743445. O96028. inhibition, % at 12.5 µM; in the data active = inhibition above about 50%
Target sequence (O96028 whole entry, looked up): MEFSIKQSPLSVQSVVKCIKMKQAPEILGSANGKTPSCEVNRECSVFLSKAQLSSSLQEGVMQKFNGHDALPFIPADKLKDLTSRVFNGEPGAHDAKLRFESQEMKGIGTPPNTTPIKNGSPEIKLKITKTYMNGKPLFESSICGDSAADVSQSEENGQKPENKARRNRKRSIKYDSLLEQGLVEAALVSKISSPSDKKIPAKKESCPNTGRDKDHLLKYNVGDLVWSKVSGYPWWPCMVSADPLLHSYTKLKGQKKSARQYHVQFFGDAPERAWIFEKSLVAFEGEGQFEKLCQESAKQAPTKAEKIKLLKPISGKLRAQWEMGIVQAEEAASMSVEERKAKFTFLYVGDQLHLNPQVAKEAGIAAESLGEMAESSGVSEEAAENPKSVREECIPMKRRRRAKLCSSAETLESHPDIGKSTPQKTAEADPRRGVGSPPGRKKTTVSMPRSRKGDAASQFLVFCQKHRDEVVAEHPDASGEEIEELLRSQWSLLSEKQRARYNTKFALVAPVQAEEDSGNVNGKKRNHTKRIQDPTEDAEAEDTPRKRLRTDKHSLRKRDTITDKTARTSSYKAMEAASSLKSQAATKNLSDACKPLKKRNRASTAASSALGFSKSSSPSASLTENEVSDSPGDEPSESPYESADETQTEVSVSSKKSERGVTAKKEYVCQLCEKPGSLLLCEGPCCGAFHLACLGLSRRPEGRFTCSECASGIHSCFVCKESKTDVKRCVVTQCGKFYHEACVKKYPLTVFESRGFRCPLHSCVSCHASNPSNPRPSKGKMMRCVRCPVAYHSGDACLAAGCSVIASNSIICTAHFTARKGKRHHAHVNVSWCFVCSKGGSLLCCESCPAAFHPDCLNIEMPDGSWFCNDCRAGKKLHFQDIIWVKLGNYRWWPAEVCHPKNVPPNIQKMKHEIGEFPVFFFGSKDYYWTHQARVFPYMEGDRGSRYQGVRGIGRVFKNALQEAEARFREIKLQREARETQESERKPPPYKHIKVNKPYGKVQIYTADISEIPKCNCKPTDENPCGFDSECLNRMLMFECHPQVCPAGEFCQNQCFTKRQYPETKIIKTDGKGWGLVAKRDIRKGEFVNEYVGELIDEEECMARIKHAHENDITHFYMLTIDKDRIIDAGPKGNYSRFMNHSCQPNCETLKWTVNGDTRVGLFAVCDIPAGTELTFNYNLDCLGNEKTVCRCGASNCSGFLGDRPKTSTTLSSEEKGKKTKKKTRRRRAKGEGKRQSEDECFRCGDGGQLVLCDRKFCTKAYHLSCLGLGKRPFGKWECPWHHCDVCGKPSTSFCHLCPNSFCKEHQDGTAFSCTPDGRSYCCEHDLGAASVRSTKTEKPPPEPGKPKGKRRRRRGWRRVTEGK
Env fusion inh – blocks HIV Env-driven cell-cell fusion. HeLa-JRFL Env/CEM21 cell fusion, luciferase. inhibition, % at 12.3 µM. 1.1% of 360,000 active;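 active = mean replicate inhibition score of at least 50 and every replicate individually at or above 50; inconclusive = only one of the two criteria met; inactive = mean below 50 and not all replicates reaching 50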;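 note: 0% = plate neutral controls and 100% = maraviroc near 300 nM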
Active calls of the source: *; ? = inconclusive; . = no result given; ! = not confirmed by another sample; [ ] = dose if it differs, or a comment. A selection: hits, their analogues and other compounds. The true share with any hit is near 2.8%.

SMILES | Shn3 inh set2 | EBV LMP1 NFkB | Glyco luc inh | PAX8 reporter | NSD2 HMT inh | Env fusion inh
COc1ccccc1-c1ccc2c(c1)O[C@@H](CN(C)S(=O)(=O)c1ccc(C)cc1)[C@@H](C)CN([C@H](C)CO)S2(=O)=O | . | . | . | 3 | . | 28[16.7 µM]
CCOC(=O)C1=CCN(S(=O)(=O)c2ccc(F)cc2)C1c1cccc(Cl)c1 (stereo not drawn) | 7 | . | -3 | 4 | . | 16
CCC(=O)Nc1ccc2c(c1)OC[C@H](C)N(C(=O)COC)C[C@H](C)[C@H](OC)CN(C)C2=O | . | . | . | 4 | . | 5[16.7 µM]
CCCN(C)C[C@@H]1OCCCC[C@@H](C)Oc2ccc(NS(=O)(=O)c3cccs3)cc2C(=O)N([C@@H](C)CO)C[C@@H]1C | . | . | . | 0 | . | 18[16.7 µM]
CN=c1scc(-c2ccccc2F)n1/N=C/c1ccc[nH]1 | 73 | 82* | -20 | 96* | 2 | 67*
CC(C)(C)c1nnc(NC(=O)CCS(=O)(=O)c2ccccc2)s1 | -4 | 14 | -8 | 97* | 1 | -7
Cc1ccc(-c2ccc([C@H]3[C@@H](CO)N4CCCCN(C(=O)Nc5cccc(F)c5)C[C@H]34)cc2)cc1 | . | . | . | 108* | . | .
COc1ccc(NC(=O)/C(Cl)=C(/Cl)S(=O)(=O)Cc2ccccc2)cn1 | 97* | 90* | -18 | . | . | .
CCCCCCCn1ccc(=N)cc1 | 85 | 93* | -2 | . | 0 | .
CCC(C)[C@@H](NC(=O)OC(C)(C)C)c1nnc(S(=O)(=O)Cc2cccc(C)c2)o1 (stereo partly drawn) | 98* | 1 | -15 | . | 1 | .
COC(=O)C[C@H]1CC[C@H](NC(=O)Nc2ccc(C(F)(F)F)cc2)[C@@H](CO)O1 | . | . | . | 8 | . | -5[16.7 µM]
N#C[C@H]1[C@H](c2ccc(C#CC3CCCCC3)cc2)[C@H](CO)N1C(=O)Nc1ccc(F)cc1 | . | . | . | 92* | . | -2[16.7 µM]
Cc1ccc2c(c1)c(C1=c3ccccc3=NC1=O)c(O)n2C | 96* | 9 | 9 | 7 | 6 | -5
C[C@@H]1CN([C@H](C)CO)C(=O)Cc2cc(NC(=O)C3CC3)ccc2O[C@@H]1CN(C)S(=O)(=O)c1ccccc1 | . | . | . | 9 | . | 5[16.7 µM]
C[C@H](CO)N1C[C@H](C)[C@@H](CN(C)Cc2ccc(C(F)(F)F)cc2)OCCCC[C@H](C)Oc2ccc(NC(=O)Nc3ccc4c(c3)OCO4)cc2C1=O | . | . | . | 60 | . | 71*[16.7 µM]
Cc1cc(Br)cc2c(C(=O)Nc3c(C)n(C)n(-c4ccccc4)c3=O)cc(-c3cccs3)nc12 | 9 | -15 | 41* | . | . | .
COc1cccc(CN(C)C[C@@H]2OCc3cnnn3CCCC(=O)N([C@H](C)CO)C[C@@H]2C)c1 | . | . | . | . | . | 22[16.7 µM]
COc1ccccc1CNC(=O)C(NC(=O)c1ccccc1)C(C)C (stereo not drawn) | -1 | -3 | -2 | 27 | -3 | 7
CC(C)(C)[C@@H]1COC(=O)[C@@H](NC(=O)OCC2c3ccccc3-c3ccccc32)C/C=C\C[C@@H](CC(=O)NCCO)C(=O)N1 | 86* | -6 | 2 | -8 | . | 30
COC(=O)c1ccccc1NC1=C/C(=N\S(=O)(=O)c2cccs2)c2ccccc2C1=O | 94*! | 86*! | -8 | 30 | 10 | 30
Cc1ccc(C(=O)Nc2cnc3ccccn3c2=O)cc1 | -72 | 12 | -6 | . | -1 | -44
C[C@@H]1CCCCO[C@H](CN(C)S(=O)(=O)c2ccccc2)[C@@H](C)CN([C@@H](C)CO)C(=O)c2cc(NC(=O)CCC(F)(F)F)ccc2O1 | . | . | . | -3 | . | 7[16.7 µM]
O=C(O)c1cc(N/N=C/c2ccc3c(c2)OCCO3)ccc1Cl | 16 | 45* | -10 | 30 | 2 | .
CN1C(=O)c2cc(NC(=O)Cc3ccccc3)ccc2OC[C@H]2O[C@H](CC(=O)NCC3CC3)CC[C@H]21 | . | . | . | 6 | . | -5[16.7 µM]
C[C@H](CO)N1C[C@H](C)[C@@H](CN(C)Cc2ccc(Oc3ccccc3)cc2)Oc2ccc(NC(=O)NC3CCCCC3)cc2CC1=O | . | . | . | 42 | . | 6[16.7 µM]
SMILES | Shn3 inh set2 | EBV LMP1 NFkB | Glyco luc inh | PAX8 reporter | NSD2 HMT inh | Env fusion inh
CC(=O)/C(=C/c1ccccc1)C(=O)Nc1ccccc1C | 2 | 4 | 13 | 18 | 13 | -1
Cc1ccc(S(=O)(=O)N(C)C[C@@H]2Oc3ccc(NC(=O)Nc4c(C)noc4C)cc3C(=O)N([C@H](C)CO)C[C@H]2C)cc1 | . | . | . | 6 | . | 11[16.7 µM]
Cc1ccc(S(=O)(=O)N(C)C[C@H]2Oc3cc(-c4cccc(F)c4)ccc3S(=O)(=O)N([C@H](C)CO)C[C@H]2C)cc1 | . | . | . | 23 | . | 64*[16.7 µM]
Cc1ccc(S(=O)(=O)N2C[C@@H]3CCCC[C@@H]3[C@@H](C)[C@H]2c2cn(Cc3ccccc3)c3ncccc23)cc1 | 89* | 26 | -12 | ? | . | 70*
C[C@@H]1CCCCO[C@@H](CN(C)CC2CCCCC2)[C@H](C)CN([C@@H](C)CO)C(=O)c2cc(NC(=O)c3ccccc3)ccc2O1 | . | . | . | 1 | . | ?
CO[C@H]1CN(C)C(=O)c2cc(NC(=O)CC(F)(F)F)ccc2OC[C@@H](C)N(C(=O)C2CCOCC2)C[C@@H]1C | . | . | . | -12 | . | .
Cc1ccc(NC(=O)C2CCCN(S(=O)(=O)c3c(C)noc3C)C2)cc1 (stereo not drawn) | 85* | 1 | -3 | 2 | -1 | 19
COC(=O)c1ccc2c(c1)NC(=O)CS2 | -10 | -28 | 3 | 16 | 2 | -8
Cc1cc(C)nc(N/N=C/c2cc(Br)ccc2O)n1 | 89* | 8 | -6 | 11 | 1 | -3
Cc1cc(=O)oc2c(C)c(OCC(=O)N(C)C)ccc12 | 6 | 42* | 0 | . | 0 | .
CCCC#Cc1ccc2c(c1)O[C@H](CN(C)S(=O)(=O)c1cccc(F)c1)[C@@H](C)CN([C@@H](C)CO)S2(=O)=O | . | . | . | . | . | 11[16.7 µM]
N#C[C@H]1[C@H](c2ccc(C#CC3CCCC3)cc2)[C@@H](CO)N1C(=O)Nc1ccc(F)cc1 | . | . | . | 88* | . | 56*[16.7 µM]
Cc1ccc(S(=O)(=O)N[C@@H]2CC[C@H](CC(=O)NCCc3ccncc3)O[C@@H]2CO)cc1 | . | . | . | -9 | . | -5[16.7 µM]
Cc1ccc(NC2=C(NCCO)C(=O)c3ccccc3C2=O)cc1 | -51 | -16 | 4 | 14 | 65* | -26
CO[C@@H](CN(C)C(=O)C1CC1)[C@@H](C)CN(C(=O)Nc1ccc(C(F)(F)F)cc1)[C@@H](C)CO | . | . | . | 4 | . | 0[16.7 µM]
O=C(Nc1ccccc1)Nc1ccc2c(c1)[C@H]1C[C@H](CC(=O)N3CCOCC3)O[C@@H](CO)[C@H]1O2 | . | . | . | -2 | . | 24[16.7 µM]
C[C@H]1CN([C@@H](C)CO)C(=O)c2cc(NC(=O)Nc3ccc(C(F)(F)F)cc3)ccc2O[C@@H]1CN(C)S(=O)(=O)c1ccc(Cl)cc1 | . | . | . | . | . | -1[16.7 µM]
CSc1nnc(NC(=O)c2ccc3c(c2)OCO3)s1 | 54 | 68* | -20 | -98 | -2 | 13
CCOc1cc(/C=C\[N+](=O)[O-])ccc1OCC(=O)Nc1ccccc1C | 95* | 22 | 0 | . | -2 | .
